Measurements taken from PubChem BioAssay AID1159580 (chemical genetic matrix, 2015).
Values joined by “and” are separate entries in the source; they are usually repeats but may differ in a detail not shown here. Equal values may be shown once. Out of some 5,500 compounds screened, about 2,000 (36%) were called active. Another 18% or so got no clear call; they are omitted. Rule as the data show it: active = normalized growth mostly below about 0.91 (no sharp cut-off); inconclusive = no clear call, values can overlap the other calls; inactive = mostly above about 0.92. The list shows a part of the results.

Assay: chemical genetic growth profiling, strain panel (AID 1159580);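 also: tested at 20 µM; growth read once vehicle control cultures reached saturation at 30 °C; 1 = growth at the plate median or of vehicle wells; lower values mean less growth of the strain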
Settings: growth OD

Measured: normalized growth

CN1C(C(=O)Nc2ccccn2)=C(O)c2ccccc2S1(=O)=O
active: S. cerevisiae deletion strains, locus YKL068W, stronger effect = lower value 0.925 | S. cerevisiae deletion strains, locus YLL026W, stronger effect = lower value 0.93 | S. cerevisiae deletion strains, locus YMR205C, strain PFK2, stronger effect = lower value 0.781 | S. cerevisiae deletion strains, locus YNL071W, strain lat1, stronger effect = lower value 0.786 | S. cerevisiae deletion strains, locus YNL248C, strain rpa49, stronger effect = lower value 1.26 [resistant] | S. cerevisiae deletion strains, locus YNL271C, strain bni1, stronger effect = lower value 0.911 | S. cerevisiae deletion strains, locus YNL307C, strain MCK1, stronger effect = lower value 0.82 | S. cerevisiae deletion strains, locus YPR163C, strain tif3, stronger effect = lower value 0.885
inactive: S. cerevisiae deletion strains, locus YKL009W, strain mrt4, stronger effect = lower value 0.963 | S. cerevisiae deletion strains, locus YKL085W, strain MDH1 (second series), stronger effect = lower value 0.935 | S. cerevisiae deletion strains, locus YKL085W, strain MDH1, stronger effect = lower value 0.935 | S. cerevisiae deletion strains, locus YKL160W, strain elf1, stronger effect = lower value 0.933 | S. cerevisiae deletion strains, locus YKL190W, strain CNB1, stronger effect = lower value 1.01 | S. cerevisiae deletion strains, locus YKR001C, strain vps1, stronger effect = lower value 0.969 | S. cerevisiae deletion strains, locus YKR026C, strain gcn3, stronger effect = lower value 0.958 | S. cerevisiae deletion strains, locus YKR091W, strain srl3, stronger effect = lower value 0.968 | S. cerevisiae deletion strains, locus YLL001W, strain dnm1, stronger effect = lower value 0.963 | S. cerevisiae deletion strains, locus YLL041C, strain sdh2, stronger effect = lower value 0.953 | S. cerevisiae deletion strains, locus YLR027C, strain aat2, stronger effect = lower value 0.932 | S. cerevisiae deletion strains, locus YLR039C, strain RIC1, stronger effect = lower value 0.984 | S. cerevisiae deletion strains, locus YLR058C, strain SHM2, stronger effect = lower value 0.982 | S. cerevisiae deletion strains, locus YLR102C, strain apc9, stronger effect = lower value 0.946 | S. cerevisiae deletion strains, locus YLR113W, strain HOG1, stronger effect = lower value 0.934 | S. cerevisiae deletion strains, locus YLR221C, strain rsa3, stronger effect = lower value 0.925 | S. cerevisiae deletion strains, locus YLR258W, strain gsy2, stronger effect = lower value 0.95 | S. cerevisiae deletion strains, locus YLR262C, strain YPT6 (second series), stronger effect = lower value 0.919 | S. cerevisiae deletion strains, locus YLR262C, strain YPT6, stronger effect = lower value 0.998 | S. cerevisiae deletion strains, locus YLR268W, strain sec22, stronger effect = lower value 0.921 | S. cerevisiae deletion strains, locus YLR320W, strain mms22, stronger effect = lower value 0.881 | S. cerevisiae deletion strains, locus YLR330W, strain CHS5, stronger effect = lower value 0.967 | S. cerevisiae deletion strains, locus YLR342W, strain FKS1 (second series), stronger effect = lower value 0.94 | S. cerevisiae deletion strains, locus YLR342W, strain FKS1, stronger effect = lower value 0.931 | S. cerevisiae deletion strains, locus YLR357W, strain rsc2, stronger effect = lower value 1 | S. cerevisiae deletion strains, locus YLR370C, strain arc18, stronger effect = lower value 0.985 | S. cerevisiae deletion strains, locus YLR371W, strain rom2, stronger effect = lower value 0.95 | S. cerevisiae deletion strains, locus YLR384C, strain iki3, stronger effect = lower value 0.961 | S. cerevisiae deletion strains, locus YLR418C, strain cdc73, stronger effect = lower value 0.905 | S. cerevisiae deletion strains, locus YML016C, strain PPZ1, stronger effect = lower value 0.965 | S. cerevisiae deletion strains, locus YML032C, strain rad52, stronger effect = lower value 0.954 | S. cerevisiae deletion strains, locus YML120C, strain ndi1, stronger effect = lower value 0.95 | S. cerevisiae deletion strains, locus YML124C, strain tub3, stronger effect = lower value 0.95 | S. cerevisiae deletion strains, locus YMR058W, strain fet3, stronger effect = lower value 0.961 | S. cerevisiae deletion strains, locus YMR078C, strain ctf18, stronger effect = lower value 0.926 | S. cerevisiae deletion strains, locus YMR125W, strain sto1, stronger effect = lower value 0.985 | S. cerevisiae deletion strains, locus YMR129W, stronger effect = lower value 0.935 | S. cerevisiae deletion strains, locus YMR223W, strain ubp8, stronger effect = lower value 0.97 | S. cerevisiae deletion strains, locus YMR231W, strain pep5, stronger effect = lower value 0.97 | S. cerevisiae deletion strains, locus YMR263W, strain SAP30, stronger effect = lower value 0.996 | S. cerevisiae deletion strains, locus YMR307W, strain GAS1, stronger effect = lower value 0.836 and 1 | S. cerevisiae deletion strains, locus YNL067W, strain RPL9B, stronger effect = lower value 1 | S. cerevisiae deletion strains, locus YNL128W, strain TEP1, stronger effect = lower value 1.02 | S. cerevisiae deletion strains, locus YNL153C, strain GIM3, stronger effect = lower value 0.984 | S. cerevisiae deletion strains, locus YNL175C, strain NOP13, stronger effect = lower value 0.971 | S. cerevisiae deletion strains, locus YNL183C, strain NPR1, stronger effect = lower value 0.919 | S. cerevisiae deletion strains, locus YNL197C, strain WHI3, stronger effect = lower value 0.97 | S. cerevisiae deletion strains, locus YNL209W, strain ssb2, stronger effect = lower value 0.982 | S. cerevisiae deletion strains, locus YNL224C, strain SQS1, stronger effect = lower value 0.968 | S. cerevisiae deletion strains, locus YNL233W, strain BNI4, stronger effect = lower value 0.993 | S. cerevisiae deletion strains, locus YNL250W, strain rad50, stronger effect = lower value 0.923 | S. cerevisiae deletion strains, locus YNL298W, strain CLA4, stronger effect = lower value 0.935 | S. cerevisiae deletion strains, locus YNL322C, strain KRE1 (second series), stronger effect = lower value 0.943 | S. cerevisiae deletion strains, locus YNL322C, strain KRE1, stronger effect = lower value 0.973 and 1 | S. cerevisiae deletion strains, locus YNR049C, strain mso1, stronger effect = lower value 0.964 | S. cerevisiae deletion strains, locus YNR052C, strain pop2, stronger effect = lower value 0.965 | S. cerevisiae deletion strains, locus YOL006C, strain TOP1, stronger effect = lower value 0.999 | S. cerevisiae deletion strains, locus YOL012C, strain htz1 0.613 | S. cerevisiae deletion strains, locus YOL147C, strain pex11, stronger effect = lower value 0.944 | S. cerevisiae deletion strains, locus YOR001W, strain rrp6, stronger effect = lower value 0.92 | S. cerevisiae deletion strains, locus YOR061W, strain CKA2, stronger effect = lower value 0.976 | S. cerevisiae deletion strains, locus YOR069W, strain VPS5, stronger effect = lower value 0.966 | S. cerevisiae deletion strains, locus YOR070C, strain gyp1, stronger effect = lower value 0.973 | S. cerevisiae deletion strains, locus YOR080W, strain dia2, stronger effect = lower value 0.978 | S. cerevisiae deletion strains, locus YOR083W, strain WHI5 (second series), stronger effect = lower value 0.99 | S. cerevisiae deletion strains, locus YOR083W, strain WHI5, stronger effect = lower value 0.946 | S. cerevisiae deletion strains, locus YOR106W, strain vam3, stronger effect = lower value 0.965 | S. cerevisiae deletion strains, locus YOR136W, strain idh2, stronger effect = lower value 0.988 | S. cerevisiae deletion strains, locus YOR144C, strain elg1, stronger effect = lower value 0.953 | S. cerevisiae deletion strains, locus YOR184W, strain ser1, stronger effect = lower value 0.961 | S. cerevisiae deletion strains, locus YOR231W, strain MKK1, stronger effect = lower value 0.945 | S. cerevisiae deletion strains, locus YOR265W, strain rbl2, stronger effect = lower value 0.967 | S. cerevisiae deletion strains, locus YOR270C, strain vph1, stronger effect = lower value 0.954 | S. cerevisiae deletion strains, locus YOR290C, strain snf2, stronger effect = lower value 0.971 | S. cerevisiae deletion strains, locus YOR316C, strain cot1, stronger effect = lower value 0.95 | S. cerevisiae deletion strains, locus YPL051W, strain arl3, stronger effect = lower value 0.961 | S. cerevisiae deletion strains, locus YPL055C, strain LGE1, stronger effect = lower value 0.987 | S. cerevisiae deletion strains, locus YPL078C, strain atp4, stronger effect = lower value 0.95 | S. cerevisiae deletion strains, locus YPL106C, strain sse1, stronger effect = lower value 0.989 | S. cerevisiae deletion strains, locus YPL240C, strain hsp82, stronger effect = lower value 0.953 | S. cerevisiae deletion strains, locus YPL241C, strain CIN2, stronger effect = lower value 0.967 | S. cerevisiae deletion strains, locus YPL256C, strain CLN2, stronger effect = lower value 0.907 | S. cerevisiae deletion strains, locus YPR119W, strain clb2, stronger effect = lower value 0.931 | S. cerevisiae deletion strains, locus YPR141C, strain kar3, stronger effect = lower value 0.923 | S. cerevisiae deletion strains, locus YPR167C, strain met16, stronger effect = lower value 0.962 | S. cerevisiae deletion strains, strain wtn01, stronger effect = lower value 0.961 | S. cerevisiae strains, strain wild type, stronger effect = lower value 0.984
